In PubChem BioAssay (Tox21):
Where “and” joins values, the source holds several entries; their conditions need not be identical. Identical values can stand only once. Inconclusive results are not listed. A structure can be active in one record and inactive in another. Calls of active or inactive are those of the source. Unless noted, the call rests on the fitted dose curve; in most records, active means well fitted curve in the direction sought with a large enough effect in the repeat runs; inconclusive means weak or mixed curves; inactive means no such curve, though single readings can be large; an effect the other way counts as inactive or inconclusive.

What was measured:
[1] = qHTS assay to identify small molecule agonists of the hypoxia (HIF-1) signaling pathway - cell viability counter screen (AID 1224844; calls by dose curve; further: nearly all actives have a fitted effect of over 50% in size; further: potency means the concentration at half of the fitted maximal effect)
Summary of the method: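 Tox21 10K compounds were added to HRE-bla ME-180 cells (0.5% dialyzed FBS) and incubated 17 hrs at 37C; ATP-based CellTiter-Glo luminescence then reported cell viability in the same wells.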

[2] = qHTS assay to identify small molecule agonists of H2AX (AID 1224845; active means well fitted activation curve with a large enough effect in the signal ratio in the repeat runs, not every such curve was filed as active; the % refers to the signal ratio)
Summary of the method: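 Wild-type CHO-K1 cells plated overnight, then exposed 3 hr at 37C to compounds at 15 concentrations (0.76% DMSO). Lysed, then HTRF anti-pH2AX(S139)-cryptate/anti-H2AX-d2 detection after 24 hr at room temperature; emissions 665 and 620 nm.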

[3] = qHTS RealTime-Glo MT Cell Viability Assay in HepG2 cells - 24 hour (AID 1224867); further: nearly all actives have a fitted effect of over 50% in size; further: potency means the concentration at half of the fitted maximal effect
Summary of the method: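 HepG2 cells were seeded at 600 cells/well together with NanoLuc luciferase and a cell-permeant prosubstrate, preincubated 5 h at 37 C/5% CO2, then pin-dosed with compounds in DMSO. Nonlytic luminescence from viable cells was read at each time point.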

[4] = qHTS RealTime-Glo MT Cell Viability Assay in HEK293 cells - 32 hour (AID 1224868); further: nearly all actives have a fitted effect of over 50% in size; further: potency means the concentration at half of the fitted maximal effect
Summary of the method: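 HEK293 cells were seeded at 600 cells/well together with NanoLuc luciferase and cell-permeant prosubstrate, preincubated 5 h at 37 C/5% CO2, then given compound in DMSO by pintool. Luminescence from viable-cell prosubstrate reduction was read repeatedly over 40 h.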

[5] = A CellTox Green Cytotoxicity Assay to monitor cytotoxicity in HEK293 cells - 0 hour (AID 1224869); further: nearly all actives have a fitted effect of over 50% in size
Summary of the method: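 Cytotoxicity was tracked continuously in HEK293 cells by a DNA-binding dye excluded from viable cells. Compounds were transferred in DMSO 5 h after seeding; fluorescence was recorded at intervals up to 40 h.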

[6] = qHTS RealTime-Glo MT Cell Viability Assay in HepG2 cells - 40 hour (AID 1224870); further: nearly all actives have a fitted effect of over 50% in size; further: potency means the concentration at half of the fitted maximal effect
Summary of the method: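 HepG2 cells mixed with RealTime-Glo MT reagents (NanoLuc plus cell-permeant prosubstrate) were seeded at 600 cells/well, incubated 5 h at 37 C/5% CO2, then pinned with compounds in DMSO; nonlytic luminescence tracked viability during 40 h treatment.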

[7] = qHTS assay to identify small molecule agonists of H2AX - cell viability counter screen (AID 1224847; calls by dose curve; further: nearly all actives have a fitted effect of over 30% in size; further: potency means the concentration at half of the fitted maximal effect)
Summary of the method: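 Compounds tested at 15 concentrations were incubated 3 hr at 37C with wild-type CHO-K1 cells; cellular ATP-based luminescence (CellTiter-Glo) indicated viability.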

[8] = qHTS assay to identify small molecule antagonists of the estrogen related receptor (ERR) signaling pathway from Tox21 library (AID 1224848); further: nearly all actives have a fitted effect of over 50% in size; further: potency means the concentration at half of the fitted maximal effect
Summary of the method: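 Screening used an ERR reporter line supplied by NTP, exposed for 18 h at 37 C to library compounds delivered in DMSO. Signal was luciferase luminescence developed with ONE-Glo at room temperature for 30 min.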

[9] = qHTS assay to identify small molecule agonists of the hypoxia (HIF-1) signaling pathway (AID 1224846; active means well fitted activation curve with a large enough effect in the signal ratio in the repeat runs, not every such curve was filed as active; the % refers to the signal ratio)
Summary of the method: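 Steps: seed ME-180 HRE-bla cells (2,000/well, 0.5% dialyzed FBS); incubate 5 hrs at 37C; pin-transfer compounds or DMSO; incubate 17 hrs; add LiveBLAzer B/G substrate CCF4-AM; measure reporter activation by FRET.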

[10] = qHTS assay to identify small molecule agonists of the estrogen related receptor (ERR) signaling pathway from Tox21 library (AID 1224849; calls by dose curve; further: nearly all actives have a fitted effect of over 15% in size); details: ERR reporter cell line, ONE-Glo luciferase, 18 h; at 92.4 µM (top of the series) unless noted
Summary of the method: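 Agonist signal is luciferase luminescence from an ERR reporter cell line treated 18 h at 37 C with DMSO-dissolved compounds, read 30 min after ONE-Glo addition at room temperature.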
On the % scale 0 is the no-effect control and ±100 the full control effect.

CCN(CC)C(=S)S
active: Potency [1] 19.7 µM and 8.66 µM and 9.77 µM | Potency [4] 24.8 µM and 4.87 µM and 11 µM
inactive and 21.9 µM (active): Potency [3] | Potency [6]
inactive: Potency [2] | Potency [5]

CCN1CCC2(CC1)COc1cc3c(cc12)N(C(=O)c1ccc(-c2ccc(-c4nnc(C)o4)cc2C)cc1)CC3
active: Potency [1] 20.2 µM | Potency [7] 104 µM | Potency [8] 10 µM | Potency [4] 11.3 µM | Potency [6] 45.2 µM
inactive: Potency [2] | Potency [5]

c1ccc(N=NNc2ccccc2)cc1
active: Potency [7] 92.9 µM and 101 µM
51.9% (active) and 0.0484% (inactive): activity change, positive = activation [10]
inactive: Potency [1] | Potency [9] | Potency [8] | Potency [3] | Potency [4] | Potency [5]

O=C(O)[C@H](O)[C@@H](O)C(=O)O
inactive: Potency [1] | Potency [2] | Potency [7] | Potency [3] | Potency [4] | Potency [5] | Potency [6]

Cc1ccc2cc3c(ccc4ccccc43)c3c2c1CC3
inactive: Potency [1] | Potency [2] | Potency [7] | Potency [3] | Potency [4] | Potency [5] | Potency [6]

CC1(C)C(C=C(Cl)Cl)C1C(=O)OC(C#N)c1ccc(F)c(Oc2ccccc2)c1 (configuration not stated)
inactive: Potency [1] | Potency [2] | Potency [3] | Potency [4] | Potency [5] | Potency [6]

N#Cc1c2ccccc2cc2ccccc12
inactive: Potency [1] | Potency [2] | Potency [8] | Potency [3]

CN(C)c1ccc(N)cc1
inactive: Potency [1] | Potency [9] | Potency [6]
active: Potency [7] 87.6 µM | Potency [4] 24 µM

c1csc(-c2ccc(-c3cccs3)s2)c1
inactive: Potency [1] | Potency [2] | Potency [7] | Potency [3] | Potency [4] | Potency [5] | Potency [6]

CCCCc1ccccc1
inactive: Potency [1] | Potency [2] | Potency [7] | Potency [3] | Potency [4] | Potency [5]

c1ccc2nc(N3CCNCC3)ccc2c1
inactive: Potency [1] | Potency [2] | Potency [7] | Potency [3] | Potency [4] | Potency [5] | Potency [6]

Oc1cc(Cl)cc(Cl)c1
inactive: Potency [2] | Potency [9] | activity change, positive = activation [10] -48.8% | Potency [3] | Potency [5] | Potency [6]
active: Potency [7] 90.7 µM | Potency [8] 61.8 µM

CCn1cc[n+](C)c1 (tested in a mixture with another compound)
inactive: Potency [2] | Potency [9] | Potency [7] | Potency [3] | Potency [4] | Potency [5] | Potency [6]

Cc1cnc2c(C(=O)O)c(Cl)ccc2c1
inactive: Potency [2] | Potency [9] | Potency [7] | Potency [8] | activity change, positive = activation [10] -0.863% | Potency [3] | Potency [4] | Potency [5] | Potency [6]

CCN(CC)C(=O)N[C@@H]1C=C2c3cccc4[nH]cc(c34)C[C@@H]2N(C)C1
inactive: Potency [2] | Potency [9] | Potency [7] | Potency [3] | Potency [4] | Potency [5]

O=[N+]([O-])c1ccc(CCl)cc1
inactive: Potency [2] | Potency [9] | Potency [7] | Potency [8] | Potency [3] | Potency [5] | Potency [6]

O=P(Cl)(Cl)Cl
inactive: Potency [2] | Potency [9] | Potency [7] | Potency [3] | Potency [4] | Potency [5]

CC(O)C(=O)[O][Hg][c]1ccccc1 (configuration not stated)
active: Potency [1] 1.38 µM | Potency [7] 6.35 µM | Potency [8] 3.86 µM | Potency [3] 2.45 µM | Potency [4] 0.977 µM | Potency [6] 2.75 µM
inactive: activity change, positive = activation [10] -80.9% | Potency [5]

CC[C@H](C)[C@H]1O[C@]2(C=C[C@@H]1C)C[C@@H]1C[C@@H](C/C=C(\C)[C@@H](O[C@H]3C[C@H](OC)[C@@H](O[C@H]4C[C@H](OC)[C@@H](NC)[C@H](C)O4)[C@H](C)O3)[C@@H](C)/C=C/C=C3\CO[C@@H]4[C@H](O)C(C)=C[C@@H](C(=O)O1)[C@]34O)O2
active: Potency [1] 21.9 µM | Potency [7] 16 µM | Potency [3] 9.77 µM | Potency [4] 4.9 µM | Potency [6] 9.77 µM
inactive: Potency [5]

Cc1cc2c3c(c1)C(c1ccccc1)=N[C@@H](NC(=O)c1ccncc1)C(=O)N3CC2
inactive: Potency [2] | Potency [9] | Potency [7] | Potency [8] | activity change, positive = activation [10] -15.6% | Potency [3] | Potency [4] | Potency [5] | Potency [6]

[C-]1=CC=CC1.[Cl][Zr+2][Cl].c1cc[cH-]c1
inactive: Potency [1] | Potency [7] | Potency [5] | Potency [6]

Nc1ccc(Cl)cc1C(=O)c1ccccc1F
inactive: Potency [2] | Potency [9] | Potency [7] | Potency [8] | activity change, positive = activation [10] 7.6% [at 42.5 µM] | Potency [3] | Potency [4] | Potency [5] | Potency [6]

Nc1ccccc1-c1ccccc1
inactive: Potency [2] | Potency [9] | Potency [7] | Potency [3] | Potency [4] | Potency [5] | Potency [6]
active: Potency [8] 27.1 µM
